Laboratory results: PubChem BioAssay (Tox21)
Values joined by “and” are separate entries in the source; they are usually repeats but may differ in a detail not shown here. Equal entries are not always repeated. Records with an inconclusive call do not appear. A number with no mark means an inactive call. Active and inactive are the calls of the source. Calls come from the whole dose curve; as a rule, active = well fitted cell-killing curve with a large enough effect in the repeat runs; inconclusive = weak or mixed curves, or effect the other way; inactive = no such curve, though single readings can be large or run the other way.

Experiment: qHTS assay for identifying genotoxic compounds that show differential cytotoxicity against isogenic chicken DT40 cell lines with known DNA damage response pathways - wild type cell line (AID 743012); note: nearly all actives have a fitted effect of over 60% in size
Settings: DT40 wild type chicken cells viability, CellTiter-Glo, 40 h; series mostly up to 68.4 µM; activity change, negative = cytotoxicity: at the top concentration
In short: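 Quantitative HTS on parental DT40 cells: 40 h compound treatment at 37 C/5% CO2, with viability then determined by CellTiter-Glo luminescence. Values serve as the DNA repair-proficient reference for differential cytotoxicity.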
% is set by controls: 0 for no effect and ±100 for the full control effect; potency is the fitted concentration of half-maximal effect.

SMILES	Potency	activity change, negative = cytotoxicity
Nc1ccn([C@@H]2O[C@H](CO)[C@@H](O)C2(F)F)c(=O)n1	0.015 µM (active)	–
Clc1cc(Cl)c(Cl)nc1Cl	–	3.17%
C=COC(=O)C(C)(CC)CCC(C)C (stereo not drawn)	–	4.69%
CC1=NS(=O)(=O)c2cc(Cl)ccc2N1	–	1.73%
Cc1ccc(C(=O)c2ccc(CC(=O)O)n2C)cc1	–	0.925% [at 31.4 µM]
CN(C)CCN(C)CCN(C)C	–	-15.1%
CN(C)[C@@H]1C(=O)C(C(=O)NCN2CCCC2)=C(O)[C@@]2(O)C(=O)C3=C(O)c4c(O)cccc4[C@@](C)(O)C3C[C@@H]12 (stereo partly drawn)	inactive	–
CC(C)CC(C)(N)C#N (stereo not drawn)	–	13% [at 95 µM]
CO[C@@]1(NC(=O)C(C(=O)O)c2ccc(O)cc2)C(=O)N2C(C(=O)O)=C(CSc3nnnn3C)CO[C@@H]21 (stereo partly drawn)	–	3.42% [at 31.4 µM]
C[N+]1(C)CCCC(OC(=O)C(O)(c2ccccc2)c2ccccc2)C1 (stereo not drawn)	–	0.614% [at 31.4 µM]
COc1cc(C(=O)NCc2ccc(OCCN(C)C)cc2)cc(OC)c1OC	–	13.6% [at 31.4 µM]
NO	–	-5.31% [at 95 µM]
O=C(CO)[C@@H](O)[C@H](O)[C@H](O)CO	inactive	–
CC1=NN(c2cccc(S(=O)(=O)O)c2)C(=O)C1	–	-4.2%
O=C(c1ccccc1)C1(O)CCCCC1	–	6.95%
CCCCc1nc(Cl)c(CO)n1Cc1ccc(-c2ccccc2-c2nn[nH]n2)cc1	–	-3.95%
CN1CCN(c2cc3c(nn2)Oc2ccccc2N3C)CC1	–	-7.12%
OCCc1ccccn1	–	0.0728%
COCCOC[C@H](CC1(C(=O)NC2CCC(C(=O)O)CC2)CCCC1)C(=O)Oc1ccc2c(c1)CCC2 (stereo partly drawn)	–	8.83%
CC(=O)c1cnccn1	–	30% [at 95 µM]
CCCCc1ccc2c(n1)[C@@H](c1ccc(OC)cc1C[C@H](C)C(=O)O)[C@H](C(=O)O)[C@H]2c1ccc2c(c1)OCO2	–	-8.23%
CNC(=O)Nc1ccc(Cl)c(Cl)c1	–	-9.02%
COC(=O)Nc1ccc(Cl)c(Cl)c1	–	9.13%
CCC(C(=O)NC(=O)NC(C)=O)c1ccccc1 (stereo not drawn)	–	6.61%
OCCCCCO	–	4.56% [at 95 µM]
Nc1ccn([C@@H]2O[C@H](CO)[C@@H](O)[C@@H]2O)c(=O)n1	0.0611 µM (active)	–

Experiment: qHTS assay for identifying genotoxic compounds that show differential cytotoxicity against isogenic chicken DT40 cell lines with known DNA damage response pathways - Rev3 mutant cell line (AID 743014); note: nearly all actives have a fitted effect of over 55% in size
Settings: chicken DT40 Rev3-/- viability, CellTiter-Glo, 40 h; series mostly up to 68.4 µM; activity, negative = cytotoxicity: at the top concentration

SMILES	Potency	activity, negative = cytotoxicity
Nc1ccn([C@@H]2O[C@H](CO)[C@@H](O)C2(F)F)c(=O)n1	18.8 nM (active)	–
Clc1cc(Cl)c(Cl)nc1Cl	–	11.8%
C=COC(=O)C(C)(CC)CCC(C)C (stereo not drawn)	–	-1.98%
CC1=NS(=O)(=O)c2cc(Cl)ccc2N1	–	-0.0601%
Cc1ccc(C(=O)c2ccc(CC(=O)O)n2C)cc1	–	6.6% [at 31.4 µM]
CN(C)CCN(C)CCN(C)C	–	8.51%
CN(C)[C@@H]1C(=O)C(C(=O)NCN2CCCC2)=C(O)[C@@]2(O)C(=O)C3=C(O)c4c(O)cccc4[C@@](C)(O)C3C[C@@H]12 (stereo partly drawn)	inactive	–
CC(C)CC(C)(N)C#N (stereo not drawn)	–	-12.8% [at 95 µM]
C[N+]1(C)CCCC(OC(=O)C(O)(c2ccccc2)c2ccccc2)C1 (stereo not drawn)	–	8.69% [at 31.4 µM]
CN1CCC(=C2c3ccccc3CCc3cccnc32)CC1	–	0.484%
NO	–	-1.6% [at 95 µM]
O=C(CO)[C@@H](O)[C@H](O)[C@H](O)CO	inactive	–
CC1=NN(c2cccc(S(=O)(=O)O)c2)C(=O)C1	–	-28.1%
O=C(c1ccccc1)C1(O)CCCCC1	–	-15.4%
[O-][n+]1cccc(CO)c1	–	1.24%
CCCCCCCCCCCCCCCCCCO	–	4.15%
CN1CCN(c2cc3c(nn2)Oc2ccccc2N3C)CC1	–	-8.73%
OCCc1ccccn1	–	-16.8%
Nc1ccn([C@@H]2O[C@H](CO)[C@@H](O)C2O)c(=O)n1 (stereo partly drawn)	266 nM (active) and 172 nM (active)	–
COCCOC[C@H](CC1(C(=O)NC2CCC(C(=O)O)CC2)CCCC1)C(=O)Oc1ccc2c(c1)CCC2 (stereo partly drawn)	–	-23.2%
CC(=O)c1cnccn1	–	-25.4% [at 95 µM]
CCCCc1ccc2c(n1)[C@@H](c1ccc(OC)cc1C[C@H](C)C(=O)O)[C@H](C(=O)O)[C@H]2c1ccc2c(c1)OCO2	–	11.4%
O=C(O)c1cc(C(=O)O)cc(C(=O)O)c1	–	-1.25% [at 95 µM]
COC(=O)Nc1ccc(Cl)c(Cl)c1	–	1.9%
CCC(C(=O)NC(=O)NC(C)=O)c1ccccc1 (stereo not drawn)	–	7.65%
CCCCS(=O)(=O)N[C@@H](Cc1ccc(OCCCCC2CCNCC2)cc1)C(=O)O	–	-4.95%
Nc1ccn([C@@H]2O[C@H](CO)[C@@H](O)[C@@H]2O)c(=O)n1	43.3 nM (active)	–
